PubChem BioAssay (Tox21)
Results filed as inconclusive are left out. Entries that show only a call come without a potency. The source made the active and inactive calls. Calls follow the shape of the dose curve; as a rule, active = well fitted cell-killing curve with a large enough effect in the repeat runs; inconclusive = weak or mixed curves, or effect the other way; inactive = flat fitted curve, though single readings scatter.

Key:
[1] = cAMP Responsive Elements (CRE) small molecule antagonists, cell-based qHTS assay: qHTS cell viability counter screen (AID 2060913); also: nearly all actives have a fitted effect of over 40% in size
How it was run: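 Viability of NKH477-stimulated (0.25 uM final) CRE-bla HEK293T cells is measured by CellTiter-Glo luminescence following 3 hrs compound exposure at 37 C.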

[2] = cAMP Responsive Elements (CRE) small molecule agonists, cell-based qHTS assay: qHTS cell viability counter screen (AID 2060914);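 also: viability read after 3 h of compound exposure; nearly all actives have a fitted effect of over 50% in size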
How it was run: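 HEK 293T CRE-bla; DMEM + 10% dialyzed FBS, 25 mM HEPES; 18 h pre-incubation; compound 3 h, 37 °C/5% CO2; CellTiter-Glo added after reporter read; luminescence after 30 min RT.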

SMILES	Potency [1]	Potency [2]
COC(=O)[C@@H](N)Cc1ccc(O)c(O)c1	inactive	inactive
Cc1cccc(O)c1C	inactive	inactive
Cc1cc(C)cc(O)c1	inactive	inactive
CC(C)(C)NSc1nc2ccccc2s1	inactive	inactive
CC1=C(/C=C/C(C)=C/C=C/C(C)=C/C(=O)Nc2ccc(O)cc2)C(C)(C)CCC1	inactive	inactive
C[N+](C)(C)CC[N+]1(C)Cc2c(Cl)c(Cl)c(Cl)c(Cl)c2C1	inactive	inactive
S=C(S)NCCNC(=S)S	inactive	inactive
CCCCS(=O)(=O)N[C@@H](Cc1ccc(OCCCCC2CCNCC2)cc1)C(=O)O	inactive	inactive
O=C(Oc1cccc2cccnc12)c1ccccc1	inactive	inactive
C=C(C)C(=O)OCC1CCCO1 (stereo not given)	inactive	inactive
Cc1ccc2n[nH]nc2c1	inactive	inactive
O=S(=O)(O)NC1CCCCC1	inactive	inactive
CCOC(=O)[C@H](CCc1ccccc1)N[C@@H](C)C(=O)N1CCC[C@H]1C(=O)O	inactive	inactive
CC(C)(c1ccccc1)c1ccccc1	inactive	inactive
COc1cc2c(cc1OC)-c1cc3ccc(OC)c(OC)c3c[n+]1CC2	inactive	inactive
O=C1CN(/N=C/c2ccc([N+](=O)[O-])o2)C(=O)N1	inactive	inactive
OC(CCCN1CCCCC1)(c1ccccc1)c1ccccc1	inactive	inactive
CC(=O)NNC(C)=O	inactive	inactive
O=[N+]([O-])c1ccc(F)cc1F	inactive	inactive
CC(C)COC(=O)c1ccccc1O	inactive	inactive
